Test results reported in PubChem BioAssay (NCATS).
Records with an inconclusive call do not appear. Activity calls are given as the source filed them. Unless noted, calls come from the whole dose curve.

Test system: not listed separately
Assay: qHTS for Inhibitors of the Functional Ribonucleoprotein Complex (vRNP) of Lymphocytic Choriomeningitis Arenaviruses (LCMV): Viability assay - alamar blue signal for LCMV Primary Screen (AID 1347085; calls by dose curve; tested in HEK293 reporter line; note: nearly all actives have a fitted effect of over 80% in size)
Conditions: alamar blue viability counter-screen, LCMV vRNP screen cells; series mostly up to 57.5 µM; activity change, negative = lower viability: at the top concentration
% is set by controls: 0 for no effect and ±100 for the full control effect; potency is the fitted concentration of half-maximal effect.

| SMILES | activity change, negative = lower viability | Potency |
| --- | --- | --- |
| O=C1c2ccccc2C(=O)c2c(O)c(O)cc(O)c21 | 3.43% [at 115 µM] (inactive) | – |
| CC1CC[C@@]2(OC1)O[C@H]1CC3[C@@H]4C[C@@H](O)[C@@]5(O)C[C@@H](O)[C@H](O)C[C@]5(C)[C@H]4CC[C@]3(C)[C@H]1[C@@H]2C (stereo not given in full) | -1.16% (inactive) | – |
| CCCCCCCCC1CCC(=O)O1 (stereo not given) | 11.8% [at 115 µM] (inactive) | – |
| CCCC(=O)OCCC(C)CCC=C(C)C (stereo not given) | 7.01% [at 115 µM] (inactive) | – |
| C=C1[C@H]2CC[C@@H]3[C@H]2C(C)(C)CCC[C@]13C | 7.51% [at 115 µM] (inactive) | – |
| CCCCCCCCCCCCCC/C(C(=O)O)=C(\C)C(=O)O | 3.38% (inactive) | – |
| CC(C)CCOC(=O)CC(C)C | -84.4% [at 115 µM] (inactive) | – |
| NC1(C(=O)N[C@@H](CCO)c2ccc(Cl)cc2)CCN(c2ncnc3[nH]ccc23)CC1 | – | 0.611 µM (active) |
| CC/C=C\CC1=C(C)CCC1=O | 20.7% [at 115 µM] (inactive) | – |
| O=C(OCc1ccccc1)c1ccccc1O | 5.06% (inactive) | – |
| NC1(Cc2ccc(Cl)cc2)CCN(c2ncnc3[nH]ccc23)CC1 | – | 7.69 µM (active) |
| CN1CC[C@@]2([C@@]34CCN(C)C3Nc3ccccc34)c3ccccc3NC12 (stereo not given in full) | 2.19% (inactive) | – |
| CCN1C[C@]2(COC(=O)c3ccccc3N3C(=O)CC(C)C3=O)CC[C@H](OC)[C@@]34C5C[C@@H]6[C@@H](OC)C[C@@](O)(C5[C@H]6OC)[C@](O)([C@@H](OC)C23)[C@@H]14 (stereo not given in full) | 0.316% (inactive) | – |
| CNC(=O)c1cccc(-c2ccc3c(N4CCOC[C@H]4C)nc(N4CCOC[C@H]4C)nc3n2)c1 | – | 0.153 µM (active) |
| CC(C)=CCC/C(C)=C/CC/C(C)=C/CCC1(C)CCc2cc(O)ccc2O1 (stereo not given) | 8.45% (inactive) | – |
| COc1ccc(OC)cc1 | 7.64% (inactive) | – |
| COc1cc(O)cc2c1[C@@H]1Oc3c(ccc(O)c3CC=C(C)C)[C@@H]1CO2 | 1.02% (inactive) | – |
| COC(=O)/C=C/c1ccccc1 | 0.486% [at 115 µM] (inactive) | – |
| COc1c(-c2ccc(O)cc2)oc2cc(O)cc(O)c2c1=O | -6.2% (inactive) | – |
| CSc1c(Cl)c(Cl)c(Cl)c(Cl)c1Cl | 23.5% [at 115 µM] (inactive) | – |

| SMILES | activity change, negative = lower viability | Potency |
| --- | --- | --- |
| CO[C@H]1C=CCCC=CC(=O)O[C@H]([C@H](C)C(=O)CCCC2CC(=O)NC(=O)C2)C(C)=C[C@@H](C)[C@@H]1O | -20.8% (inactive) | – |
| CCOC(=O)c1c(C)cc(O)cc1O | 11.1% (inactive) | – |
| CC(C)Nc1nc(N)nc(Cl)n1 | 6.43% [at 115 µM] (inactive) | – |
| C=CC(C)=CCC=C(C)C | 5.44% [at 115 µM] (inactive) | – |
| O=C(O)c1ccccc1 | 1.63% (inactive) | – |
| CCCCC(CC)C(=O)O (stereo not given) | 17.3% (inactive) | – |
| O=C(O)c1ccccc1Cc1ccccc1 | 12.7% (inactive) | – |
| CC=C(C)C(=O)OC1CCN2CC=C(COC(=O)C(O)(C(C)OC)C(C)(C)O)C12 (stereo not given) | 9.72% (inactive) | – |
| COc1c2c(c(OC)c3c1c(=O)c1ccccc1n3C)OCO2 | 1.81% (inactive) | – |
| Nc1ncnc2c1ncn2[C@@H]1O[C@H](COP(=O)(O)OP(=O)(O)OC[C@H]2OC(O)[C@H](O)[C@@H]2O)[C@@H](O)[C@H]1O (stereo not given in full) | 7.09% (inactive) | – |
| C/C=C(/C)C(=O)O[C@H]1[C@@H](O)c2c(ccc3ccc(=O)oc23)OC1(C)C | 3.96% (inactive) | – |
| c1ccc2c3c([nH]c2c1)C1(CCCCC1)NCC3 | 3.99% (inactive) | – |
| CO[C@H]1[C@@H](OC)CC(OC2OC(CO)C(O)C(O)C2O)/C(=C\C#N)[C@@H]1O (stereo not given in full) | 5.06% (inactive) | – |
| NC(=O)c1ncn([C@@H]2O[C@H](CO)[C@@H](O)[C@@H]2O)c1O | -2.56% (inactive) | – |
| COc1cc2c(cc1OC)C1Cc3ccc(OC)c(OC)c3C[N+]1([O-])CC2 (stereo not given) | 6.61% (inactive) | – |
| Cn1c2c(c(=O)c3ccccc31)CCC(C)(C)O2 | 2.42% (inactive) | – |
| C=C1CC/C=C(\C)CC[C@@H]2[C@@H]1CC2(C)C | 4.91% [at 115 µM] (inactive) | – |
| CN=CNc1ccc(C)cc1C | 6.99% [at 115 µM] (inactive) | – |
| O=C1c2ccccc2-n2c1nc1ccccc1c2=O | -24.9% (inactive) | – |
| OC[C@H]1O[C@@H](n2cnc3c(NC4CCCCC4)ncnc32)[C@H](O)[C@@H]1O | 11.8% (inactive) | – |

Target: Nucleoprotein (Lymphocytic choriomeningitis virus (strain Armstrong)) (UniProt P09992)
Sequence (P09992 whole entry, looked up): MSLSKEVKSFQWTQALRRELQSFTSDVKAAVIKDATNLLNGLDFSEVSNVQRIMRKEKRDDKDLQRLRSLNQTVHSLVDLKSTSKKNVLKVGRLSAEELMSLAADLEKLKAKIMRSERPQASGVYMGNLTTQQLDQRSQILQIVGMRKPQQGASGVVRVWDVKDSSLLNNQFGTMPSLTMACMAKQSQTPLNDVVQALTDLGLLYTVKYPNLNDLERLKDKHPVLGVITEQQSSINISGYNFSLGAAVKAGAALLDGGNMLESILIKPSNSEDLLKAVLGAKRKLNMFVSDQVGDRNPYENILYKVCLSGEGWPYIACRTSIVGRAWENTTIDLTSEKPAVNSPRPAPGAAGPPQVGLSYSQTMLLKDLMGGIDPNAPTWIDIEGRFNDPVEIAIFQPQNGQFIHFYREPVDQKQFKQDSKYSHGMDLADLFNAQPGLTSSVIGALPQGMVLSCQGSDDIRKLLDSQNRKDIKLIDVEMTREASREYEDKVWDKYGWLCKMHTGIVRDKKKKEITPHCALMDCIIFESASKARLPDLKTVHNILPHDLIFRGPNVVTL
Assay: qHTS for Inhibitors of the Functional Ribonucleoprotein Complex (vRNP) of Lymphocytic Choriomeningitis Arenaviruses (LCMV): LCMV Primary Screen - GLuc reporter signal (AID 1347086); note: nearly all actives have a fitted effect of over 70% in size
Conditions: LCMV minigenome vRNP cell assay, Gaussia luciferase reporter; series mostly up to 57.5 µM; activity change, negative = inhibition: at the top concentration

| SMILES | activity change, negative = inhibition | Potency |
| --- | --- | --- |
| O=C1c2ccccc2C(=O)c2c(O)c(O)cc(O)c21 | -3.2% [at 115 µM] (inactive) | – |
| CC1CC[C@@]2(OC1)O[C@H]1CC3[C@@H]4C[C@@H](O)[C@@]5(O)C[C@@H](O)[C@H](O)C[C@]5(C)[C@H]4CC[C@]3(C)[C@H]1[C@@H]2C (stereo not given in full) | 6.62% (inactive) | – |
| CCCCCCCCC1CCC(=O)O1 (stereo not given) | -0.893% [at 115 µM] (inactive) | – |
| CCCC(=O)OCCC(C)CCC=C(C)C (stereo not given) | 26.9% [at 115 µM] (inactive) | – |
| C=C1[C@H]2CC[C@@H]3[C@H]2C(C)(C)CCC[C@]13C | 20.6% [at 115 µM] (inactive) | – |
| CCCCCCCCCCCCCC/C(C(=O)O)=C(\C)C(=O)O | 7.9% (inactive) | – |
| CC(C)CCOC(=O)CC(C)C | -69% [at 115 µM] (inactive) | – |
| NC1(C(=O)N[C@@H](CCO)c2ccc(Cl)cc2)CCN(c2ncnc3[nH]ccc23)CC1 | – | 1.72 µM (active) |
| CC/C=C\CC1=C(C)CCC1=O | 21.3% [at 115 µM] (inactive) | – |
| O=C(OCc1ccccc1)c1ccccc1O | 27% (inactive) | – |
| NC1(Cc2ccc(Cl)cc2)CCN(c2ncnc3[nH]ccc23)CC1 | – | 9.68 µM (active) |
| CN1CC[C@@]2([C@@]34CCN(C)C3Nc3ccccc34)c3ccccc3NC12 (stereo not given in full) | -1.17% (inactive) | – |
| CCN1C[C@]2(COC(=O)c3ccccc3N3C(=O)CC(C)C3=O)CC[C@H](OC)[C@@]34C5C[C@@H]6[C@@H](OC)C[C@@](O)(C5[C@H]6OC)[C@](O)([C@@H](OC)C23)[C@@H]14 (stereo not given in full) | -5.96% (inactive) | – |
| CNC(=O)c1cccc(-c2ccc3c(N4CCOC[C@H]4C)nc(N4CCOC[C@H]4C)nc3n2)c1 | – | 0.137 µM (active) |
| CC(C)=CCC/C(C)=C/CC/C(C)=C/CCC1(C)CCc2cc(O)ccc2O1 (stereo not given) | -1.18% (inactive) | – |
| COc1ccc(OC)cc1 | -0.0306% (inactive) | – |
| COc1cc(O)cc2c1[C@@H]1Oc3c(ccc(O)c3CC=C(C)C)[C@@H]1CO2 | -30.6% (inactive) | – |
| COC(=O)/C=C/c1ccccc1 | 1.47% [at 115 µM] (inactive) | – |
| COc1c(-c2ccc(O)cc2)oc2cc(O)cc(O)c2c1=O | -31.1% (inactive) | – |
| CSc1c(Cl)c(Cl)c(Cl)c(Cl)c1Cl | 29.8% [at 115 µM] (inactive) | – |

| SMILES | activity change, negative = inhibition | Potency |
| --- | --- | --- |
| CO[C@H]1C=CCCC=CC(=O)O[C@H]([C@H](C)C(=O)CCCC2CC(=O)NC(=O)C2)C(C)=C[C@@H](C)[C@@H]1O | -19.5% (inactive) | – |
| CCOC(=O)c1c(C)cc(O)cc1O | 36.8% (inactive) | – |
| CC(C)Nc1nc(N)nc(Cl)n1 | 15.7% [at 115 µM] (inactive) | – |
| C=CC(C)=CCC=C(C)C | 0.783% [at 115 µM] (inactive) | – |
| O=C(O)c1ccccc1 | 18.5% (inactive) | – |
| CCCCC(CC)C(=O)O (stereo not given) | 16.6% (inactive) | – |
| O=C(O)c1ccccc1Cc1ccccc1 | 12.1% (inactive) | – |
| CC=C(C)C(=O)OC1CCN2CC=C(COC(=O)C(O)(C(C)OC)C(C)(C)O)C12 (stereo not given) | 66.6% (inactive) | – |
| COc1c2c(c(OC)c3c1c(=O)c1ccccc1n3C)OCO2 | 20.2% (inactive) | – |
| Nc1ncnc2c1ncn2[C@@H]1O[C@H](COP(=O)(O)OP(=O)(O)OC[C@H]2OC(O)[C@H](O)[C@@H]2O)[C@@H](O)[C@H]1O (stereo not given in full) | 31.1% (inactive) | – |
| C/C=C(/C)C(=O)O[C@H]1[C@@H](O)c2c(ccc3ccc(=O)oc23)OC1(C)C | 11.7% (inactive) | – |
| c1ccc2c3c([nH]c2c1)C1(CCCCC1)NCC3 | 10.8% (inactive) | – |
| CO[C@H]1[C@@H](OC)CC(OC2OC(CO)C(O)C(O)C2O)/C(=C\C#N)[C@@H]1O (stereo not given in full) | -0.922% (inactive) | – |
| NC(=O)c1ncn([C@@H]2O[C@H](CO)[C@@H](O)[C@@H]2O)c1O | 37.3% (inactive) | – |
| COc1cc2c(cc1OC)C1Cc3ccc(OC)c(OC)c3C[N+]1([O-])CC2 (stereo not given) | 18.4% (inactive) | – |
| Cn1c2c(c(=O)c3ccccc31)CCC(C)(C)O2 | 3.42% (inactive) | – |
| C=C1CC/C=C(\C)CC[C@@H]2[C@@H]1CC2(C)C | 21.2% [at 115 µM] (inactive) | – |
| CN=CNc1ccc(C)cc1C | -1.83% [at 115 µM] (inactive) | – |
| O=C1c2ccccc2-n2c1nc1ccccc1c2=O | – | 0.447 µM (active) |
| OC[C@H]1O[C@@H](n2cnc3c(NC4CCCCC4)ncnc32)[C@H](O)[C@@H]1O | 38.7% (inactive) | – |
